Drawing on PubChem BioAssay (NCI), this text covers growth for 39 compounds.

The structures appear in SMILES notation. Compounds without any hit were thinned out: in the full panel of roughly 83,000, 20% have a hit.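 Step 1: grow cells in 96-well plates. Step 2: add test compound at a single concentration. Step 3: incubate 48 h. Step 4: record percent growth.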 Active and inactive are the calls of the source. Rule for the calls: active = growth percent below 10; inactive = the rest.

The subject of one assay is HS 578T breast. Description: NCI-60 one-dose screen, 48 h (100 = growth as untreated, 0 = no growth, -100 = all killed). The conditions noted are these: 10 µM unless noted.
Regarding `O=C(O)C(O)C(O)C(=O)O.[NH-]C1CCCCC1[NH-].[Pt+2]` (stereo unspecified), the growth is 109% (inactive).

On to `Cc1ccc(Nc2c(C(N)=O)cnc3ccc(-c4csc(N)n4)cc23)cc1`, for which the growth is 92.9% (inactive).

For `Cl/C(=N\Nc1ccccc1)c1ccccc1`, the growth was 108% (inactive).

On to `COc1cc(-c2c3sc(=O)[nH]c3nc3c2c(=O)[nH]n3C(C)C)cc2c1OCO2`, for which the growth is 105% (inactive).

Take `CC(C)(C)n1cc(-c2ccnc(NCCNS(=O)(=O)c3ccccc3)c2)c(-c2cccc(O)c2)n1`: the growth is 62.4% (inactive).

Consider `COC(=O)C12C3C(=O)N(c4ccc(OC)cc4)C(=O)C3C(c3cn(-c4ccccc4)nc3C)N1[C@H](c1cn(-c3ccccc3)nc1C)[C@@H]1C(=O)N(c3ccc(OC)cc3)C(=O)[C@@H]12` (stereo partly specified), for which the growth was 106% (inactive).

Turning to `CC/C(Cc1ccccc1)=C(/c1ccc(O)cc1)c1ccc(OCCN2CCCC2)cc1`, the growth was -28% (active).

`O=C(NC(Cc1ccccc1)C(=O)CCl)OCc1ccccc1` (stereo unspecified): the growth was 99.5% (inactive).

In the case of `CCCCCC(=O)N(CCCC)CCCC`, the growth was 109% (inactive).

Consider `COc1cccc(/C=C2/C(=O)N(Cc3ccco3)SC2=S)c1OC`, for which the growth is 109% (inactive).

Regarding `COc1ccc(-c2cc(/C=C3\C(=O)Nc4ccc(Cl)cc43)[nH]n2)cc1`, the growth was 68.6% (inactive).

With `CCOC(=O)C(C#N)C1CCCCC1` (stereo unspecified), the growth was 122% (inactive).

Regarding `CC(C)[C@H]1COC(=O)N1[C@@H]1C(=O)N([C@@H](CCC(=O)N2CCN(C3CCCC3)CC2)C(=O)N[C@@H]2CCCc3ccccc32)[C@@H]1/C=C/c1cccc(Br)c1`, the growth was 51.9% (inactive).

Turning to `Nc1ccc(N2CCOCC2)cc1`, the growth is 125% (inactive).

In the case of `COc1cccc(/C=C\C(=O)c2ccccc2)c1`, the growth is 85.8% (inactive).

As to `NS(=O)(=O)c1ccc(-n2ncc3c(=O)[nH]c(CN4CCN(c5cc6c(cc5F)c(=O)c(C(=O)O)cn6C5CC5)CC4)nc32)cc1`, the growth is 97.8% (inactive).

Consider `COc1cc(C2CC(=O)Nc3c2c(C)nn3-c2nc3ccccc3[nH]2)cc(OC)c1OC` (stereo unspecified), for which the growth was 94.5% (inactive).

For `CN1CCCCC1CCN1c2ccccc2Sc2ccc(Br)cc21` (stereo unspecified), the growth is 81% (inactive).

Take `Cc1ccc(C2CC3c4ccccc4C2C2CCCCN32)cc1` (stereo unspecified): the growth is 93.3% (inactive).

Turning to `CCOC(=O)CC(C)=N`, the growth is 107% (inactive).

In the case of `N=S(=O)(NC(=O)c1ccc(Cl)cc1Cl)c1ccc(Br)s1` (stereo unspecified), the growth was 87.3% (inactive).

For the compound `COc1ccc(CN(c2ccc(C)cc2)C2OC(=O)c3ccccc32)cc1OC` (stereo unspecified), the growth was 102% (inactive).

With `c1c2c(cc3c1OCO3)Cc1cc3c(cc1Cc1cc4c(cc1C2)OCO4)OCO3`, the growth was 104% (inactive).

Take `CCCCCCCCCCCCS(=O)CC(C)O` (stereo unspecified): the growth is 101% (inactive).

For the compound `CC1(C)CC(C(=O)OCCCCCCCCCCC[P+](c2ccccc2)(c2ccccc2)c2ccccc2)C(C)(C)N1O` (stereo unspecified), the growth is -44% (active).

For `COc1ccc(/C(=C/c2ccc3ccccc3c2)c2nn[nH]n2)cc1OC`, the growth is 36.5% (inactive).

Turning to `Cc1cccc(NC(=O)c2sc3nc4c(cc3c2N)C(=O)CCC4)c1`, the growth was 18.6% (inactive).

Consider `O=[N+]([O-])c1cccc(C2CC(c3ccccc3)=Nc3ccccc3S2)c1` (stereo unspecified), for which the growth was 95.9% (inactive).

With `CCOC(=O)/C=C/c1ccc(C(=O)OCC)[nH]1`, the growth is 74% (inactive).

As for `CS(CCCCN=C=S)=NC(=O)c1c(F)c(F)c(F)c(F)c1F` (stereo unspecified), the growth was 90.8% (inactive).

For `COC1C/C(=N\O)C2OC(c3ccccc3)OCC2O1` (stereo unspecified), the growth is 106% (inactive).

Take `Cc1cc(Nc2nc(N3CCN(C)CC3)nc3ccccc23)n[nH]1`: the growth is 50.8% (inactive).

For `O=C1Nc2ccccc2/C1=C/C(=N/c1nnc(-c2ccccc2)s1)c1ccccc1`, the growth was 106% (inactive).

Regarding `COc1ccc(N(Cc2cc(OC)c(OC)c(OC)c2)C2OC(=O)c3ccccc32)cc1` (stereo unspecified), the growth was 22.1% (inactive).

With `Cc1csc2ccc(Cl)cc12`, the growth is 104% (inactive).

For `O=C1Nc2ccccc2/C1=C/C(=N/c1nnc(-c2ccc(Cl)cc2)s1)c1ccccc1`, the growth was 80.1% (inactive).

As for `CC(=O)OCC1OC(OC2=C(CC=C(Cl)Cl)C(=O)c3ccccc3C2=O)C(OC(C)=O)C(OC(C)=O)C1OC(C)=O` (stereo unspecified), the growth is 96.9% (inactive).

With `O=C(/C=C/c1ccc(B(O)O)cc1)/C=C/c1ccc(B(O)O)cc1`, the growth was 4.54% (active).

As for `Cc1cc2cc3cc(C)c(N(C)C)cc3[n+](C)c2cc1N(C)C`, the growth was 33.1% (inactive).

The subject of the next assay is NCI/ADR-RES ovarian. Described as above. Particulars: 10 µM unless noted.
For the compound `O=C(O)C(O)C(O)C(=O)O.[NH-]C1CCCCC1[NH-].[Pt+2]` (stereo unspecified), the growth is 107% (inactive).

`Cc1ccc(Nc2c(C(N)=O)cnc3ccc(-c4csc(N)n4)cc23)cc1`: the growth was 96.4% (inactive).

Take `Cl/C(=N\Nc1ccccc1)c1ccccc1`: the growth was 82.9% (inactive).

As to `COc1cc(-c2c3sc(=O)[nH]c3nc3c2c(=O)[nH]n3C(C)C)cc2c1OCO2`, the growth was 102% (inactive).

Turning to `COC(=O)C12C3C(=O)N(c4ccc(OC)cc4)C(=O)C3C(c3cn(-c4ccccc4)nc3C)N1[C@H](c1cn(-c3ccccc3)nc1C)[C@@H]1C(=O)N(c3ccc(OC)cc3)C(=O)[C@@H]12` (stereo partly specified), the growth was 97.4% (inactive).

For `CC/C(Cc1ccccc1)=C(/c1ccc(O)cc1)c1ccc(OCCN2CCCC2)cc1`, the growth was -8.18% (active).

Take `COc1cccc(/C=C2/C(=O)N(Cc3ccco3)SC2=S)c1OC`: the growth was 103% (inactive).

On to `COc1ccc(-c2cc(/C=C3\C(=O)Nc4ccc(Cl)cc43)[nH]n2)cc1`, for which the growth is 34.2% (inactive).

In the case of `CCOC(=O)C(C#N)C1CCCCC1` (stereo unspecified), the growth is 98.5% (inactive).

For the compound `CC(C)[C@H]1COC(=O)N1[C@@H]1C(=O)N([C@@H](CCC(=O)N2CCN(C3CCCC3)CC2)C(=O)N[C@@H]2CCCc3ccccc32)[C@@H]1/C=C/c1cccc(Br)c1`, the growth is 53% (inactive).

For the compound `Nc1ccc(N2CCOCC2)cc1`, the growth was 85.6% (inactive).

On to `COc1cc(C2CC(=O)Nc3c2c(C)nn3-c2nc3ccccc3[nH]2)cc(OC)c1OC` (stereo unspecified), for which the growth was 98.7% (inactive).

On to `CN1CCCCC1CCN1c2ccccc2Sc2ccc(Br)cc21` (stereo unspecified), for which the growth is 73.2% (inactive).

Regarding `Cc1ccc(C2CC3c4ccccc4C2C2CCCCN32)cc1` (stereo unspecified), the growth is 94.1% (inactive).

`CCOC(=O)CC(C)=N`: the growth was 112% (inactive).

For `N=S(=O)(NC(=O)c1ccc(Cl)cc1Cl)c1ccc(Br)s1` (stereo unspecified), the growth was 91.3% (inactive).

For the compound `COc1ccc(CN(c2ccc(C)cc2)C2OC(=O)c3ccccc32)cc1OC` (stereo unspecified), the growth is 96.3% (inactive).

As for `c1c2c(cc3c1OCO3)Cc1cc3c(cc1Cc1cc4c(cc1C2)OCO4)OCO3`, the growth is 113% (inactive).

As to `CC1(C)CC(C(=O)OCCCCCCCCCCC[P+](c2ccccc2)(c2ccccc2)c2ccccc2)C(C)(C)N1O` (stereo unspecified), the growth is 14.6% (inactive).

Turning to `COc1ccc(/C(=C/c2ccc3ccccc3c2)c2nn[nH]n2)cc1OC`, the growth is -15.4% (active).

Turning to `Cc1cccc(NC(=O)c2sc3nc4c(cc3c2N)C(=O)CCC4)c1`, the growth was 17.4% (inactive).

On to `O=[N+]([O-])c1cccc(C2CC(c3ccccc3)=Nc3ccccc3S2)c1` (stereo unspecified), for which the growth was 98.3% (inactive).

As to `CCOC(=O)/C=C/c1ccc(C(=O)OCC)[nH]1`, the growth was 8.24% (active).

Consider `CS(CCCCN=C=S)=NC(=O)c1c(F)c(F)c(F)c(F)c1F` (stereo unspecified), for which the growth was 97.3% (inactive).

On to `COC1C/C(=N\O)C2OC(c3ccccc3)OCC2O1` (stereo unspecified), for which the growth was 103% (inactive).

Turning to `Cc1cc(Nc2nc(N3CCN(C)CC3)nc3ccccc23)n[nH]1`, the growth is 122% (inactive).

Take `O=C1Nc2ccccc2/C1=C/C(=N/c1nnc(-c2ccccc2)s1)c1ccccc1`: the growth is 46.2% (inactive).

On to `COc1ccc(N(Cc2cc(OC)c(OC)c(OC)c2)C2OC(=O)c3ccccc32)cc1` (stereo unspecified), for which the growth is 10.1% (inactive).

In the case of `Cc1csc2ccc(Cl)cc12`, the growth was 103% (inactive).

As to `CC(=O)OCC1OC(OC2=C(CC=C(Cl)Cl)C(=O)c3ccccc3C2=O)C(OC(C)=O)C(OC(C)=O)C1OC(C)=O` (stereo unspecified), the growth is 93.1% (inactive).

Take `O=C(/C=C/c1ccc(B(O)O)cc1)/C=C/c1ccc(B(O)O)cc1`: the growth was 91.7% (inactive).

In the case of `Cc1cc2cc3cc(C)c(N(C)C)cc3[n+](C)c2cc1N(C)C`, the growth is 78.4% (inactive).
